The values that follow come from PubChem BioAssay (NCATS).

Molecules are shown by their SMILES. Results filed as inconclusive are left out. Values without a mark were called inactive. Calls follow the shape of the dose curve; as a rule, active = well fitted curve in either direction with a large enough effect (not every such curve was filed as active); inconclusive = small, poorly fitted or top-dose-only effect, or another doubt; inactive = flat fitted curve, though single readings scatter.
% is scaled to controls: 0 for no effect and ±100 for the full control effect.

A short description of the assay: AP1 Signaling Pathway (AID 357).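 Also: ME-180 reporter cells stimulated with EGF at its EC50 level.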 The conditions noted are these: ME-180 (cervical carcinoma) AP-1-bla reporter, EGF-induced, beta-lactamase ratio, 5 h; at 17.2 µM (top of the series) unless noted. The gist of the method: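 In this screen, ME-180 cells in Opti-MEM with 0.5% dialyzed FBS received EC50 EGF and compound titrations for 5 h. AP-1 reporter beta-lactamase was detected via CCF4 ratio, giving AC50 for positive and negative modulators.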
`Cn1c(NCc2cccnc2)nc2c1c(=O)n(Cc1ccccc1F)c(=O)n2C`: the activity change, negative = inhibition is -1.33%. With `N#Cc1nc(COc2ccccc2F)oc1NCCCn1ccnc1`, the activity change, negative = inhibition is -26.4%. Then `Cc1occc1C(=O)OCC(=O)Nc1ccc(F)cc1`, with 17.4%; and `CCOC(=O)CNS(=O)(=O)c1cc(-c2nn(C)c(=O)c3ccccc23)ccc1C`, with 7.12%; and `CC1(C)CC(=O)C=C(NCCO)C1`, with 20.8%.

`O=c1oc2c(CN3CCCCC3)c(O)ccc2c2c1CCCCC2`: the activity change, negative = inhibition was 2.02%.

On to `COc1cccc(C2C(C(=O)c3cc4ccccc4o3)=C(O)C(=O)N2CCN(C)C)c1OC` (stereo not given), for which the activity change, negative = inhibition was 8.36%.

With `c1ccc(-c2nc(NCC3CCCO3)c3ccccc3n2)nc1` (stereo not given), the activity change, negative = inhibition was -1.55%.

With `O=C(CSc1nnc(-c2ccccc2)c(-c2ccccc2)n1)N1CCOCC1`, the activity change, negative = inhibition was -3.06%.

`O=C(NCCO)C1(c2ccccc2)CCCC1`: the activity change, negative = inhibition was 15.9%.

Take `Cc1ccc(N(CC(O)CN(C)C)S(=O)(=O)c2ccccc2)cc1` (stereo not given): the activity change, negative = inhibition is -7.29%. Then `Cc1cc(C)n(C(=O)CN2C(=O)CCC2=O)n1`, with 14.2%; and `COc1cccc(C2/C(=C(/O)c3cnn(-c4ccccc4)c3C)C(=O)C(=O)N2CCN(C)C)c1` (stereo not given), with 3.35%; and `Nc1ccc2c3c(cccc13)CC2`, with 0.829%. For `CC(O)CNc1nc2c(c(=O)n(C)c(=O)n2C)n1Cc1cccc(C(F)(F)F)c1` (stereo not given), the activity change, negative = inhibition was -10.4%. Then `S=c1[nH]nc(-c2ccccc2)n1Cc1ccccc1`, with -4.69%; and `CCCCC(CCC(=O)Nc1ccc(C(=O)OCC)cc1)C(=O)O` (stereo not given), with -10.4%; and `N#C/C(=C\c1c(N2CCC(C(N)=O)CC2)nc2ccccn2c1=O)S(=O)(=O)c1ccccc1`, with -8.19%. Then `Cc1nnc2n(-c3ccccc3)c(=O)c3c4c(sc3n12)COC(C)(C)C4`, with 4.08%. Then `Clc1ccc(-n2ncc3c(NCCCn4ccnc4)ncnc32)cc1`, with -4.22%; and `CCOC(=O)CSc1nc(C)c(C(C)=O)cc1C#N`, with 8.73%. In the case of `Cc1cc(=O)oc2c(CN3CCN(C)CC3)c(O)c(Cl)cc12`, the activity change, negative = inhibition is 16.9%. Then `COC(=O)c1[nH]c(C)c(/C(O)=C2\C(=O)C(=O)N(CCN3CCOCC3)C2c2cccnc2)c1C` (stereo not given), with 0.561%; and `CCOc1ccc2nc(NC(NC(C)=O)(C(=O)OC)C(F)(F)F)sc2c1` (stereo not given), with 5.71%; and `COc1ccc(C(C)=O)cc1CSCCC(=O)O`, with 3.88%. The same measure for `CCC(c1c(C)n(C)n(-c2ccccc2)c1=O)c1c(C)n(C)n(-c2ccccc2)c1=O`: 6.29%; for `CCCCOc1ccccc1/C=c1/sc2nc(-c3oc4ccccc4c3C)nn2c1=O`: 4.54%.

Turning to `COc1ccc(OC)c(N=C(C)C2=C(O)COC2=O)c1`, the activity change, negative = inhibition was -4.74%.

As for `CCCCCSc1nc(O)cc(=O)[nH]1`, the activity change, negative = inhibition is -9.05%. On to `Cn1c(-n2c(-c3ccco3)nc3ccccc3c2=O)nc2ccccc21`, for which the activity change, negative = inhibition was -5.43%. As for `CCOc1ccccc1C(=O)NCCCCCC(=O)O`, the activity change, negative = inhibition is -1.91%. Then `COc1cccc(C(=O)N2CCN(Cc3ccccn3)CC2)c1OC`, with 2.17%; and `CC(C)Cc1nc(N2CCOCC2)c(C#N)c2c1COC(C)(C)C2`, with 0.834%. Turning to `c1ccc2c(c1)[nH]c1c(N3CCSCC3)ncnc12`, the activity change, negative = inhibition is -11.4%. The same measure for `COC(=O)COc1ccc(Oc2nc(SC)nc(N(C)C)n2)nn1`: 4.25%; for `Cc1cc(=O)oc(C)c1C(=O)NCC1CCCO1` (stereo not given): 2.9%; for `Cc1ccc2cc(CN(C(=O)c3ccco3)c3ccccc3)c(=O)[nH]c2c1`: -24.5%. The same measure for `Fc1ccc(OCCOCCNCC2CCCO2)cc1` (stereo not given): 12.2%; for `CCN1C(=O)CC(N2CCN(c3ccc(OC)cc3)CC2)C1=O` (stereo not given): 7.27%. Then `Cc1cc(=O)[nH]c(COc2ccccc2)n1`, with 3.59%.
